In PubChem BioAssay (Tox21):
Inconclusive results are not listed. Unmarked numbers belong to inactive results. Active and inactive are the calls of the source. Calls come from the whole dose curve; as a rule, active = well fitted cell-killing curve with a large enough effect in the repeat runs; inconclusive = weak or mixed curves, or effect the other way; inactive = no such curve, though single readings can be large or run the other way.

Assay: Caspase-3/7 induction in CHO-K1 cells by small molecules, qHTS cell viability counter screen (AID 1346979); note: nearly all actives have a fitted effect of over 35% in size
Conditions: CellTiter-Fluor fluorescence, 17 h; series mostly up to 92.4 µM; activity change, negative = cytotoxicity: at the top concentration
From the text: National Center for Advancing Translational Sciences [NCATS]
NIH Chemical Genomics Center [NCGC]
U.S. Environmental Protection Agency [EPA]
National Institutes of Environmental Health Sciences [NIEHS]
National Toxicology Program [NTP]
U.S. Food and Drug Administration [FDA]
Apoptosis is a process of programmed cell death and plays a central role in the development of multicellular organisms. It is a highly regulated process and induces cell death by activating caspases, which are the members of cysteine aspartic acid-specific protease (caspase) family. Caspases involved in apoptosis are classified by their mechanism of action as initiator caspases (caspase-2, -8, -9 and -10) and executioner caspases (caspase-3, -6, and -7). Inhibition of apoptosis results in number of cancers, autoimmune diseases, inflammatory diseases and viral infection. To identify small molecule compounds that induce apoptosis, a homogeneous, luminescent Caspase-Glo 3/7 assay was used. Wild type CHO-K1 cells were used to screen Tox21 libraries for identifying caspase-3/7 activity inducers. Also cytotoxicity of the compounds was tested in parallel by measuring the cell viability using CellTiter-Fluor assay system in the same wells.
Tox21 Assay Protocol Summary:
CHO-K1 cells were dispensed at 1,500 per well in 5uL of culture medium into white solid bottom 1536-well plates (Corning Life Sciences, Corning, NY) using a Multidrop Combi (Thermo Scientific, Waltham, MA) dispenser. The assay plates were incubated at 37 C and 5% CO2 for 5hr, and then 23nL of compounds dissolved in DMSO and positive control were transferred using a Pintool station (Wako, San Diego, CA). The assay plates were incubated at 37C and 5% CO2 for 17hr. For cytotoxicity read, after 16hr incubation at 37C, 1uL CellTiter-Fluor reagent (Promega Corporation, Madison, WI) was added to each well of the assay plates using Flying Reagent Dispenser (FRD, Aurora Discovery, San Diego, CA). After 1hr incubation at 37C and 5% CO2, the fluorescence signal was quantified using a ViewLux plate reader (PerkinElmer, Shelton, CT).
% is set by controls: 0 for no effect and ±100 for the full control effect; potency is the fitted concentration of half-maximal effect.

Row | Compound | Potency | activity change, negative = cytotoxicity
1 | Nc1ccc(Oc2ccc(N)c(N)c2)cc1 | 61.1 µM (active) | –
2 | COC(=O)/C=C(/C)N | – | 14.2% [at 42.5 µM]
3 | CC1=C2[C@H](/C=C(\C)C(=O)O)CC[C@@H](C)[C@H]2CC1 | – | 0.662%
4 | CO[Si](C)(C)OC | – | -0.0194%
5 | CCNCCO | – | 4.05%
6 | CNCCC(Oc1ccccc1OC)c1ccccc1 (stereo not given) | – | -2.01% [at 42.5 µM]
7 | CN(C)Cc1ccccc1 | – | 4.55%
8 | COC(=O)c1ccc2cc(C(=O)OC)ccc2c1 | – | 6.59% [at 19 µM]
9 | CC/C=C\CCOC(=O)CCCCC | – | 1.78%
10 | O=C(O[C@@H](C(=O)O)[C@@H](OC(=O)c1ccccc1)C(=O)O)c1ccccc1 | – | 1.21%
11 | C=CC(C)(O)CC/C=C(\C)CCC=C(C)C (stereo not given) | – | -10.1%
12 | CCCCc1ccc2nc(NC(=O)OC)[nH]c2c1 | 1.19 µM (active) | –
13 | C[C@]12CCC(=O)C=C1CC[C@@H]1[C@@H]2CC[C@@]2(C)[C@H]1CC[C@]2(O)C(=O)CO | – | 9.84% [at 42.5 µM]
14 | CCOc1ccc(NS(=O)(=O)c2ccc(N)cc2)nn1 | – | 10.1% [at 42.5 µM]
15 | CCC/C=C/CO | – | 10.1%
16 | COc1ccccc1N1CCN(CCCNc2cc(=O)n(C)c(=O)n2C)CC1 | – | -0.981% [at 42.5 µM]
17 | Cc1ccc(C=O)s1 | – | 8.31%
18 | NS(=O)(=O)c1cc(-c2nn[nH]n2)c(NCc2cccs2)cc1Cl | – | -3.57% [at 42.5 µM]
19 | CC1(O)CSC(C)(O)CS1 (stereo not given) | – | 4%
20 | CN1CCN(c2c(F)cc3c(=O)c(C(=O)O)cn4c3c2SCC4)CC1 | – | -5.07% [at 42.5 µM]

Row | Compound | Potency | activity change, negative = cytotoxicity
21 | Cc1cccc(C)c1NC(=O)CN1CCCCCC1 | – | 0.579% [at 42.5 µM]
22 | CC1(C)S[C@@H]2[C@H](NC(=O)C(C(=O)O)c3ccccc3)C(=O)N2[C@H]1C(=O)O (stereo not given in full) | – | 5.7% [at 42.5 µM]
23 | CCCCC1CCC(=O)O1 (stereo not given) | – | 5.8%
24 | NC(=O)Cc1cccc(C(=O)c2ccccc2)c1N | – | 5.84% [at 42.5 µM]
25 | O=C1C=CC(=O)O1 | – | 4.28%
26 | CC[C@H]1CC[C@H](NCc2cc3c(cc2OC)[C@H]2C[C@H]2C(=O)N3C)[C@H](c2ccccc2)N1 | 24.3 µM (active) | –
27 | C=Cc1ccccc1 | – | 9.06%
28 | CC1=NN(c2cc(Cl)c(S(=O)(=O)O)cc2Cl)C(=O)C1N=Nc1ccc(S(=O)(=O)O)cc1 (stereo not given) | 54.5 µM (active) | –
29 | O=C(O)[C@@H]1CSCN1 | – | 1.64% [at 42.5 µM]
30 | CC(C)O | – | -5.35%
31 | OCCN1CCN(CCO)CC1 | – | -0.872%
32 | Cc1nc(N)nc(N)c1-c1ccc(Cl)c(Cl)c1 | – | -4.17% [at 42.5 µM]
33 | CCC(=O)Nc1ccc(O)cc1 | – | 10.5% [at 42.5 µM]
34 | O=S(=O)(O)C(F)(F)F | – | 1.4%
35 | Cc1cc2nc(N)sc2cc1C | – | -0.204%
36 | Clc1cccc(-c2cc(Cl)cc(Cl)c2)c1 | – | 0.65%
37 | Cc1cn([C@@H]2O[C@H](CO)[C@@H](O)[C@@H]2F)c(=O)[nH]c1=O | – | 5.18% [at 42.5 µM]
38 | CCCC1CCC(=O)O1 (stereo not given) | – | 9.66%
39 | CN1CCN(C2=Nc3cc(F)ccc3Cc3ccccc32)CC1 | – | 1.68% [at 42.5 µM]
40 | CC1=C(O)C(=O)OC1C (stereo not given) | – | 1.12%
